Hit rate of the full screen: of about 5,500 compounds, about 2,000 (36%) were called active. Inconclusive results (about 18%) are left out. Rule as the data show it: active = normalized growth mostly below about 0.91 (no sharp cut-off); inconclusive = no clear call, values can overlap the other calls; inactive = mostly above about 0.92. The list shows a part of the results.
Assay: chemical genetic growth profiling, strain panel (AID 1159580);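 also: tested at 20 µM; growth read once vehicle control cultures reached saturation at 30 °C; 1 = growth at the plate median or of vehicle wells; lower values mean less growth of the strain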
Conditions: growth OD

Measured: normalized growth

CC(C)=CCc1c2c(c(O)c3c(=O)c(O)c(-c4ccccc4)oc13)C=CC(C)(C)O2
active: S. cerevisiae deletion strains, locus YAL021C, strain ccr4, hits give low values 0.79 | S. cerevisiae deletion strains, locus YAL026C, strain drs2, hits give low values 0.566 | S. cerevisiae deletion strains, locus YAL030W, strain snc1, hits give low values 0.886 | S. cerevisiae deletion strains, locus YBL061C, strain skt5, hits give low values 0.688 | S. cerevisiae deletion strains, locus YBR023C, strain chs3, hits give low values 0.687 | S. cerevisiae deletion strains, locus YBR229C, strain ROT2, hits give low values 0.829 | S. cerevisiae deletion strains, locus YBR231C, strain swc5, hits give low values 0.678 | S. cerevisiae deletion strains, locus YCL011C, strain gbp2, hits give low values 0.683 | S. cerevisiae deletion strains, locus YCL029C, strain bik1, hits give low values 0.678 | S. cerevisiae deletion strains, locus YCL061C, strain MRC1, hits give low values 0.748 | S. cerevisiae deletion strains, locus YCL069W, strain vba3, hits give low values 0.751 | S. cerevisiae deletion strains, locus YCR088W, strain abp1, hits give low values 0.835 | S. cerevisiae deletion strains, locus YDL035C, strain GPR1, hits give low values 0.589 | S. cerevisiae deletion strains, locus YDL074C, strain BRE1, hits give low values 0.49 | S. cerevisiae deletion strains, locus YDL101C, strain DUN1, hits give low values 0.628 | S. cerevisiae deletion strains, locus YDL185W, strain tfp1, hits give low values 0.769 | S. cerevisiae deletion strains, locus YDL192W, strain arf1, hits give low values 0.732 | S. cerevisiae deletion strains, locus YDR069C, strain doa4, hits give low values 0.613 | S. cerevisiae deletion strains, locus YDR101C, strain arx1, hits give low values 0.809 | S. cerevisiae deletion strains, locus YDR162C, strain NBP2, hits give low values 0.326 | S. cerevisiae deletion strains, locus YDR297W, strain sur2, hits give low values 0.821 | S. cerevisiae deletion strains, locus YDR318W, strain mcm21, hits give low values 0.73 | S. cerevisiae deletion strains, locus YDR334W, strain swr1, hits give low values 0.582 | S. cerevisiae deletion strains, locus YDR335W, strain msn5, hits give low values 0.793 | S. cerevisiae deletion strains, locus YDR388W, hits give low values 0.745 | S. cerevisiae deletion strains, locus YDR392W, strain spt3, hits give low values 0.602 | S. cerevisiae deletion strains, locus YDR502C, strain sam2, hits give low values 0.794 | S. cerevisiae deletion strains, locus YEL003W, strain gim4, hits give low values 0.683 | S. cerevisiae deletion strains, locus YEL037C, strain rad23, hits give low values 0.788 | S. cerevisiae deletion strains, locus YEL061C, strain CIN8 (second series), hits give low values 0.876 | S. cerevisiae deletion strains, locus YER015W, strain faa2, hits give low values 0.457 | S. cerevisiae deletion strains, locus YER111C, strain swi4, hits give low values 0.734 | S. cerevisiae deletion strains, locus YER155C, strain BEM2 (second series), hits give low values 0.755 | S. cerevisiae deletion strains, locus YER155C, strain BEM2, hits give low values 0.762 | S. cerevisiae deletion strains, locus YER167W, strain BCK2, hits give low values 0.683 | S. cerevisiae deletion strains, locus YFR010W, strain ubp6, hits give low values 0.632 | S. cerevisiae deletion strains, locus YGL086W, strain mad1, hits give low values 0.701 | S. cerevisiae deletion strains, locus YGL173C, strain kem1, hits give low values 0.475 | S. cerevisiae deletion strains, locus YGL248W, strain PDE1, hits give low values 0.586 | S. cerevisiae deletion strains, locus YGL253W, strain hxk2, hits give low values 0.657 | S. cerevisiae deletion strains, locus YGR078C, strain PAC10, hits give low values 0.554 | S. cerevisiae deletion strains, locus YGR135W, strain pre9, hits give low values 0.69 | S. cerevisiae deletion strains, locus YHR027C, strain rpn1, hits give low values 0.356 | S. cerevisiae deletion strains, locus YHR079C, strain IRE1 (second series), hits give low values 0.774 | S. cerevisiae deletion strains, locus YHR094C, strain hxt1, hits give low values 0.828 | S. cerevisiae deletion strains, locus YHR129C, strain ARP1, hits give low values 0.55 | S. cerevisiae deletion strains, locus YHR142W, strain chs7, hits give low values 0.653 | S. cerevisiae deletion strains, locus YHR200W, strain rpn10, hits give low values 0.731 | S. cerevisiae deletion strains, locus YIL066C, strain RNR3, hits give low values 0.54 | S. cerevisiae deletion strains, locus YIL073C, strain SPO22, hits give low values 0.32 | S. cerevisiae deletion strains, locus YIL125W, strain kgd1, hits give low values 0.88 | S. cerevisiae deletion strains, locus YIR030C, strain dcg1, hits give low values 0.837 | S. cerevisiae deletion strains, locus YJL092W, strain hpr5, hits give low values 0.834 | S. cerevisiae deletion strains, locus YJL095W, strain BCK1 (second series), hits give low values 0.628 | S. cerevisiae deletion strains, locus YJL095W, strain BCK1, hits give low values 0.379 | S. cerevisiae deletion strains, locus YJL115W, strain asf1, hits give low values 0.829 | S. cerevisiae deletion strains, locus YJL134W, strain LCB3, hits give low values 0.778 | S. cerevisiae deletion strains, locus YJL154C, strain vps35, hits give low values 0.817 | S. cerevisiae deletion strains, locus YJL164C, strain tpk1, hits give low values 0.732 | S. cerevisiae deletion strains, locus YJL166W, strain qcr8, hits give low values 0.891 | S. cerevisiae deletion strains, locus YJL168C, strain set2, hits give low values 0.864 | S. cerevisiae deletion strains, locus YJL187C, strain SWE1 (second series), hits give low values 0.417 | S. cerevisiae deletion strains, locus YJL187C, strain SWE1, hits give low values 0.639 | S. cerevisiae deletion strains, locus YJR043C, strain POL32, hits give low values 0.496 | S. cerevisiae deletion strains, locus YKL190W, strain CNB1, hits give low values 0.585 | S. cerevisiae deletion strains, locus YKR001C, strain vps1, hits give low values 0.816 | S. cerevisiae deletion strains, locus YKR026C, strain gcn3, hits give low values 0.899 | S. cerevisiae deletion strains, locus YKR091W, strain srl3, hits give low values 0.831 | S. cerevisiae deletion strains, locus YLL001W, strain dnm1, hits give low values 0.74 | S. cerevisiae deletion strains, locus YLR027C, strain aat2, hits give low values 0.86 | S. cerevisiae deletion strains, locus YLR039C, strain RIC1, hits give low values 0.379 | S. cerevisiae deletion strains, locus YLR058C, strain SHM2, hits give low values 0.563 | S. cerevisiae deletion strains, locus YLR221C, strain rsa3, hits give low values 0.835 | S. cerevisiae deletion strains, locus YLR258W, strain gsy2, hits give low values 0.892 | S. cerevisiae deletion strains, locus YLR262C, strain YPT6 (second series), hits give low values 0.542 | S. cerevisiae deletion strains, locus YLR268W, strain sec22, hits give low values 0.633 | S. cerevisiae deletion strains, locus YLR320W, strain mms22, hits give low values 0.762 | S. cerevisiae deletion strains, locus YLR342W, strain FKS1, hits give low values 0.514 | S. cerevisiae deletion strains, locus YLR357W, strain rsc2, hits give low values 0.61 | S. cerevisiae deletion strains, locus YLR370C, strain arc18, hits give low values 0.754 | S. cerevisiae deletion strains, locus YLR371W, strain rom2, hits give low values 0.623 | S. cerevisiae deletion strains, locus YLR384C, strain iki3, hits give low values 0.723 | S. cerevisiae deletion strains, locus YLR418C, strain cdc73, hits give low values 0.502 | S. cerevisiae deletion strains, locus YML016C, strain PPZ1, hits give low values 0.484 | S. cerevisiae deletion strains, locus YML032C, strain rad52, hits give low values 0.861 | S. cerevisiae deletion strains, locus YML120C, strain ndi1, hits give low values 0.822 | S. cerevisiae deletion strains, locus YML124C, strain tub3, hits give low values 0.878 | S. cerevisiae deletion strains, locus YMR058W, strain fet3, hits give low values 0.143 | S. cerevisiae deletion strains, locus YMR125W, strain sto1, hits give low values 0.872 | S. cerevisiae deletion strains, locus YMR129W, hits give low values 0.854 | S. cerevisiae deletion strains, locus YMR205C, strain PFK2, hits give low values 0.51 | S. cerevisiae deletion strains, locus YMR223W, strain ubp8, hits give low values 0.711 | S. cerevisiae deletion strains, locus YMR231W, strain pep5, hits give low values 0.533 | S. cerevisiae deletion strains, locus YMR307W, strain GAS1, hits give low values 0.53 | S. cerevisiae deletion strains, locus YNL067W, strain RPL9B, hits give low values 0.697 | S. cerevisiae deletion strains, locus YNL071W, strain lat1, hits give low values 0.898 | S. cerevisiae deletion strains, locus YNL153C, strain GIM3, hits give low values 0.619 | S. cerevisiae deletion strains, locus YNL209W, strain ssb2, hits give low values 0.277 | S. cerevisiae deletion strains, locus YNL233W, strain BNI4, hits give low values 0.548 | S. cerevisiae deletion strains, locus YNL248C, strain rpa49, hits give low values 0.842 | S. cerevisiae deletion strains, locus YNL271C, strain bni1, hits give low values 0.886 | S. cerevisiae deletion strains, locus YNL298W, strain CLA4, hits give low values 0.88 | S. cerevisiae deletion strains, locus YNL307C, strain MCK1, hits give low values 0.775 | S. cerevisiae deletion strains, locus YNR052C, strain pop2, hits give low values 0.824 | S. cerevisiae deletion strains, locus YOL006C, strain TOP1, hits give low values 0.319 | S. cerevisiae deletion strains, locus YOL147C, strain pex11, hits give low values 0.873 | S. cerevisiae deletion strains, locus YOR001W, strain rrp6, hits give low values 0.836 | S. cerevisiae deletion strains, locus YOR061W, strain CKA2, hits give low values 0.528 | S. cerevisiae deletion strains, locus YOR069W, strain VPS5, hits give low values 0.606 | S. cerevisiae deletion strains, locus YOR070C, strain gyp1, hits give low values 0.77 | S. cerevisiae deletion strains, locus YOR080W, strain dia2, hits give low values 0.818 | S. cerevisiae deletion strains, locus YOR083W, strain WHI5, hits give low values 0.616 | S. cerevisiae deletion strains, locus YOR106W, strain vam3, hits give low values 0.832 | S. cerevisiae deletion strains, locus YOR136W, strain idh2, hits give low values 0.84 | S. cerevisiae deletion strains, locus YOR144C, strain elg1, hits give low values 0.893 | S. cerevisiae deletion strains, locus YOR184W, strain ser1, hits give low values 0.661 | S. cerevisiae deletion strains, locus YOR265W, strain rbl2, hits give low values 0.699 | S. cerevisiae deletion strains, locus YOR270C, strain vph1, hits give low values 0.394 | S. cerevisiae deletion strains, locus YOR316C, strain cot1, hits give low values 0.865 | S. cerevisiae deletion strains, locus YPL051W, strain arl3, hits give low values 0.48 | S. cerevisiae deletion strains, locus YPL078C, strain atp4, hits give low values 0.879 | S. cerevisiae deletion strains, locus YPL106C, strain sse1, hits give low values 0.83 | S. cerevisiae deletion strains, locus YPL241C, strain CIN2, hits give low values 0.788 | S. cerevisiae deletion strains, locus YPR119W, strain clb2, hits give low values 0.914 | S. cerevisiae deletion strains, locus YPR163C, strain tif3, hits give low values 0.771 | S. cerevisiae deletion strains, locus YPR167C, strain met16, hits give low values 0.712 | S. cerevisiae deletion strains, strain wtn01, hits give low values 0.632 | S. cerevisiae strains, strain wild type, hits give low values 0.346
inactive: S. cerevisiae deletion strains, locus YBR009C, strain hhf1, hits give low values 0.917 | S. cerevisiae deletion strains, locus YBR021W, strain FUR4, hits give low values 0.958 | S. cerevisiae deletion strains, locus YBR171W, strain sec66, hits give low values 0.939 | S. cerevisiae deletion strains, locus YBR279W, strain paf1, hits give low values 0.988 | S. cerevisiae deletion strains, locus YCL016C, strain dcc1, hits give low values 0.962 | S. cerevisiae deletion strains, locus YDL005C, strain med2, hits give low values 0.981 | S. cerevisiae deletion strains, locus YDL040C, strain nat1, hits give low values 1.01 | S. cerevisiae deletion strains, locus YDR001C, strain nth1, hits give low values 0.931 | S. cerevisiae deletion strains, locus YDR137W, strain rgp1, hits give low values 1.04 | S. cerevisiae deletion strains, locus YDR159W, strain sac3, hits give low values 0.876 | S. cerevisiae deletion strains, locus YDR195W, strain ref2 0.896 | S. cerevisiae deletion strains, locus YER016W, strain bim1, hits give low values 0.987 | S. cerevisiae deletion strains, locus YER110C, hits give low values 0.927 | S. cerevisiae deletion strains, locus YGL078C, strain dbp3, hits give low values 0.942 | S. cerevisiae deletion strains, locus YGL167C, strain pmr1, hits give low values 0.996 | S. cerevisiae deletion strains, locus YGL227W, strain vid30, hits give low values 0.973 | S. cerevisiae deletion strains, locus YGL240W, strain doc1, hits give low values 0.977 | S. cerevisiae deletion strains, locus YGR252W, strain gcn5, hits give low values 0.774 | S. cerevisiae deletion strains, locus YHR013C, strain ard1, hits give low values 0.998 | S. cerevisiae deletion strains, locus YJL129C, strain trk1, hits give low values 0.894 | S. cerevisiae deletion strains, locus YKL009W, strain mrt4, hits give low values 1.02 | S. cerevisiae deletion strains, locus YKL068W, hits give low values 0.977 | S. cerevisiae deletion strains, locus YKL085W, strain MDH1 (second series), hits give low values 0.984 | S. cerevisiae deletion strains, locus YKL085W, strain MDH1, hits give low values 0.984 | S. cerevisiae deletion strains, locus YKL160W, strain elf1, hits give low values 0.99 | S. cerevisiae deletion strains, locus YLL026W, hits give low values 0.94 | S. cerevisiae deletion strains, locus YLL041C, strain sdh2, hits give low values 0.979 | S. cerevisiae deletion strains, locus YLR102C, strain apc9, hits give low values 0.93 | S. cerevisiae deletion strains, locus YMR078C, strain ctf18, hits give low values 0.92 | S. cerevisiae deletion strains, locus YNL250W, strain rad50, hits give low values 0.951 | S. cerevisiae deletion strains, locus YNL322C, strain KRE1 (second series), hits give low values 0.943 | S. cerevisiae deletion strains, locus YNR049C, strain mso1, hits give low values 0.958 | S. cerevisiae deletion strains, locus YOL012C, strain htz1 0.278 | S. cerevisiae deletion strains, locus YOR290C, strain snf2, hits give low values 0.887 | S. cerevisiae deletion strains, locus YPL240C, strain hsp82, hits give low values 0.956 | S. cerevisiae deletion strains, locus YPR141C, strain kar3, hits give low values 0.962

From PubChem BioAssay AID1159580 (chemical genetic matrix, 2015)
